Laboratory results taken from ChEMBL document CHEMBL3988442, “University of Dundee, Small-Polar-MMV Screening Library” (2021).
The campaign covered roughly 48,000 compounds. About 13,000 (27%) showed an effect of 50% or more. Some of the results follow.

test system: Wolbachia pipientis; test: Anti-Wolbachia Cell-Based Screen; assay type: functional; parameters: scale not given: in the data most compounds retested in dose-response had high values; settings: 5 µM

Compound	Percent Effect [%]
CCNC(=O)N(C)C1CCCc2nc(C)sc21 (centres undefined)	9.089
CN(C)CCn1c2c(ccc1=O)CC(NC(=O)NC1CCCC1)CC2.O=C(O)C(F)(F)F (centres undefined)	92.43
CN(CCc1ccccn1)C(=O)c1cnn(-c2ccccc2F)c1N	110.9
Cc1cc(CS(=O)(=O)N(C)C(C)c2ccc(Cl)cc2)on1 (centres undefined)	1.246
O=C(NC1CCCC1)[C@H]1C[C@H]2OCC[C@H]2N(Cc2ccoc2)C1.O=C(O)C(F)(F)F	13.19
Cc1ccc(CN2C[C@H](NC(=O)c3nccn3C)[C@H]3OCCC[C@H]32)o1	104.4
CCn1cc2c(n1)CN(Cc1ccc(F)cc1)CC2COCC1CC1.O=C(O)C(F)(F)F (centres undefined)	-4.171
N#Cc1ccccc1N1CCN(C(=O)NCCN2CCOCC2)CC1	-5.749
Cc1noc(C)c1CC(=O)N1CCCN(C)c2ccc(Cl)cc21	108.2
Cn1cc2ncn(CCNc3cccnc3)c(=O)c2n1	-8.591
CC(=O)Nc1ccc(Oc2ccc3c(c2)OCO3)nc1	99.6
O=C(Nc1ccc(F)c(Cl)c1)N1CCCN([C@H]2COC[C@@H]2O)CC1	0.3317
Cc1cc(CN2CCC=C(CN(C)C(=O)c3ccco3)C2)no1	-5.355
CC(CNC(=O)c1cc(N2CCNC2=O)ccc1F)c1ccccc1 (centres undefined)	-2.028
NC1CCCCN(Cc2cc(C3CCCCC3)no2)C1 (centres undefined)	4.436
CC(=O)NCCNC(=O)NCCCc1cccc(F)c1	-6.354
O=C(CCCn1cncn1)N1CCC2(CCCN(CC3CC3)C2=O)C1 (centres undefined)	15.06
CNC(=O)Cc1ccccc1NC(=O)NCc1ccc(SC)cc1	-2.376
O=C(Cc1cnccn1)N1CCC(c2nccn2CC2CC2)CC1	-28.72
CC(C)C1SCC(=O)Nc2c1cnn2-c1ccc(F)cc1 (centres undefined)	81.09
Cc1cnn(CCNCc2csc(-c3ccc4c(c3)OCO4)n2)c1	-11.61
Cc1nc(C)c(S(=O)(=O)NC(=O)c2sccc2C)s1	101.5
COC1CN(C(=O)COC(C)=O)CCC(=O)N(C)c2ccccc21 (centres undefined)	92.83
COc1ccsc1C(=O)Nc1cc(CN2CCOCC2)ccc1C	-3.737
N#Cc1cccc(S(=O)(=O)Nc2c(F)cccc2N2CCCC2)c1	-6.503
O=C(O)CCc1cccc(C2CCCN2Cc2cccc(Cl)c2)n1 (centres undefined)	91.67
CCC(C)(C)n1nnnc1C(c1cccs1)N1CCc2ccccc2C1 (centres undefined)	110.2

Compound	Percent Effect [%]
Cc1cccc(N2CC3(CCN(Cc4nccn4C)C3)CC2=O)c1.O=C(O)C(F)(F)F (centres undefined)	3.528
COc1ccc2c(c1)C1(CCN(Cc3cccnc3)CC1)N(C)CC2.O=C(O)C(F)(F)F.O=C(O)C(F)(F)F.O=C(O)C(F)(F)F	47.52
Cc1nc(C)n(CC2CCCN(CCCOc3ccc(F)cc3)C2)n1 (centres undefined)	86.71
COc1cccc(-c2n[nH]c3c2CN(C(=O)c2cccc(=O)[nH]2)CC3)c1	-3.168
O=C(CNC(=O)c1ccoc1)NCCOc1ccc2c(c1)CCC2	14.09
Cc1cc(C[C@@H]2COC[C@@H]2NC(=O)CN2CCCN(C)CC2)on1	-4.417
Cn1cc(CN2CCc3ncnc(N4CCOCC4)c3CC2)cn1.O=C(O)C(F)(F)F.O=C(O)C(F)(F)F.O=C(O)C(F)(F)F	-9.324
CC(C)N1CCC(C(=O)N2CCC(c3ccc(F)cc3)C2)CC1 (centres undefined)	11.91
CC(C)n1ccc2c(NC(=O)c3n[nH]c4c3CCC4)cccc21	99.33
CC(NC(=O)NCc1cscn1)c1ccc(N2CCOCC2)cc1 (centres undefined)	-18.24
CC1CCCN(CCNC(=O)c2cncnc2C(C)C)C1 (centres undefined)	11.51
Cc1cc(NC(=O)CN2CCOC(Cn3cccn3)C2)n(C)n1 (centres undefined)	-0.9893
CCN(Cc1cccc2c1OCCO2)C(=O)NC(C)(C)C	-7.864
CNC(=O)c1cc2c(nc1NC(C)C)CCN(C(=O)NC(C)C)CC2	-1.585
CC(C)(C)c1ccn(C2(C(=O)O)CCN(c3nccc(N)n3)CC2)n1	-5.25
CC(NC(N)=O)C(=O)N1CCCN(Cc2nccn2C(C)C)CC1 (centres undefined)	-6.463
O=C(c1ccc2nncn2c1)N1CCCC1c1noc(C2CC2)n1 (centres undefined)	-1.94
O=C(O)C(F)(F)F.O=C(c1ccncc1F)N1Cc2nc(COCC3CC3)oc2C1	11.83
CSc1ccc(CNCCS(=O)(=O)N2CCOCC2)cc1	-30.29
Clc1ccc(C2(NCc3noc(C4CC4)n3)CCCC2)cc1	6.408
COCCC(=O)N1CCOCC2(CCN(Cc3cccs3)C2)C1.O=C(O)C(F)(F)F (centres undefined)	93.92
Cc1noc(C2CCC3(CCN(C(=O)C4CCOCC4)CC3)O2)n1 (centres undefined)	108.6
Cc1nc(CCN2CCC(Oc3ccccc3F)CC2)c(C)s1	0
Cc1ncc2c(n1)CCN(C(=O)Cc1c(C)noc1C)C2	-7.344
CNc1nc(N2CCN(Cc3ccsc3)C(CCO)C2)nc2c1CCC2 (centres undefined)	-11.96
CC(C)(C)C(=O)N1C[C@H](c2ccsc2)[C@H]2CN(C3CCCC3)CC[C@H]21.Cl	191.9
CN1CC(c2cc(O)nc(NCc3cccc(F)c3)n2)CC1=O (centres undefined)	104.4
